Measured values published in PubChem BioAssay (Tox21).
Results filed as inconclusive are left out. Active and inactive are the calls of the source. Unless noted, the call rests on the fitted dose curve.

Key:
[1] = Nuclear factor erythroid 2-related factor 2/antioxidant responsive element (Nrf2/ARE) small molecule agonists: qHTS cell viability counter screen in human keratinocytes (AID 1919968; active means well fitted curve in the direction sought with a large enough effect in the repeat runs; an effect the other way counts as inactive or inconclusive; further: nearly all actives have a fitted effect of over 55% in size)
In short: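 KeratinoSens HaCaT cells, 1,500/well, preincubated 5 h, then exposed to compounds in DMSO for 23 h at 37 C/5% CO2. Viability read as CellTiter-Fluor fluorescence after 1 h, in the same wells as the ARE-luciferase read.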

[2] = Nuclear factor erythroid 2-related factor 2/antioxidant responsive element (Nrf2/ARE) small molecule agonists: luciferase reporter gene qHTS assay in human keratinocytes (AID 1919969); further: nearly all actives have a fitted effect of over 35% in size
[3] = target: Gonadotropin-releasing hormone receptor (Homo sapiens) (UniProt P30968); experiment: Human gonadotropin-releasing hormone receptor (GnRHR) small molecule agonists, calcium flux assay in GnRHR-HEK293 cells (AID 1920063); further: nearly all actives have a fitted effect of over 35% in size
In short: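 HEK293 cells stably expressing human GnRHR were dye-loaded for 1 h at 37 C. Compound was added in agonist mode and fluorescence (Ex/Em 480/540) recorded kinetically for 3 min. Fifteen concentrations, triplicates.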

[4] = target: KiSS-1 receptor (Homo sapiens) (UniProt Q969F8); experiment: Human kisspeptin (KISS1R) small molecule agonists, calcium flux assay in KISS1R-HEK293 cells (AID 1920064; active means well fitted curve in the direction sought with a large enough effect in the repeat runs; an effect the other way counts as inactive or inconclusive)
In short: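 HEK293 cells stably expressing human KISS1R were loaded with calcium dye for 1 h at 37 C, then given compound; fluorescence (Ex/Em 480/540) was read kinetically for 3 min. Fifteen concentrations, triplicate.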

[5] = G protein-coupled receptor (GPCR) small molecule agonists, calcium flux assay: HEK293 wild type cell line counter screen (AID 1920065)
In short: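 Wild-type HEK293 cells plated 18 h, loaded with calcium dye 1 h at 37 C, then compounds added in agonist mode (ATP as positive control). Kinetic fluorescence Ex/Em 480/540 recorded 3 min at 1 sec intervals; 15 concentrations, triplicate.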

[6] = p53 small molecule agonists, cell-based qHTS assay with human liver microsomes (AID 1963577);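 further: p53 response element beta-lactamase reporter cells with liver microsomes plus NADPH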
In short: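 Steps: plate p53RE-bla cells, incubate 5 h at 37 C; add compound in DMSO; add microsomes (0.5 mg/mL final) and NADPH (0.5 mg/mL final); incubate 16 h at 37 C; add LiveBLAzer, 2 h RT; read fluorescence.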

[7] = p53 small molecule agonists, cell-based qHTS assay with rat liver microsomes (AID 1963578)
In short: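 Metabolic activation is supplied by rat liver microsomes with NADPH (each 0.5 mg/mL final). p53RE-bla cells incubate with compound 16 h at 37 C; reporter activity is measured by LiveBLAzer fluorescence.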

[8] = p53 small molecule agonists, cell-based qHTS assay with human liver microsomes: qHTS cell viability counter screen (AID 1963579); further: nearly all actives have a fitted effect of over 45% in size
In short: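 After the 460/530 nm beta-lactamase read, CellTiter-Glo was added to the same wells and luminescence measured after 30 min at room temperature, giving viability of p53RE-bla cells treated 16 h with compounds plus microsomes and NADPH.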

[9] = p53 small molecule agonists, cell-based qHTS assay with rat liver microsomes: qHTS cell viability counter screen (AID 1963580); further: nearly all actives have a fitted effect of over 45% in size
In short: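 p53RE-bla HCT-116 cells (4,000/well) rested 5 h at 37 C, then given Tox21 compounds in DMSO with rat liver microsomes (0.5 mg/mL final) plus NADPH (0.5 mg/mL final) for 16 h at 37 C. Viability read by CellTiter-Glo luminescence after 30 min at room temperature.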

[10] = p53 small molecule agonists, cell-based qHTS assay: qHTS cell viability counter screen (AID 1963581); further: nearly all actives have a fitted effect of over 45% in size
In short: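 p53RE-bla HCT-116 cells, compounds added 5 h after plating and incubated 16 h at 37 C. Cytotoxicity measured in the same wells as intracellular ATP by CellTiter-Glo luminescence after 30 min at room temperature.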

[11] = p53 small molecule agonists, cell-based qHTS assay (AID 1963582; active means well fitted activation curve with a large enough effect in the signal ratio in the repeat runs, not every such curve was filed as active; the % refers to the signal ratio)
In short: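 p53RE-bla reporter cells, compounds added in DMSO after 5 h plating, incubated 16 h at 37 C. Beta-lactamase read via 2 h room-temperature LiveBLAzer B/G FRET substrate, fluorescence intensity.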

[12] = target: 5-hydroxytryptamine receptor 2A (Homo sapiens) (UniProt P28223); experiment: 5-hydroxytryptamine receptor 2A (HTR2A) small molecule antagonists, cell-based qHTS assay (AID 1963586); further: nearly all actives have a fitted effect of over 45% in size
In short: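 Antagonist-mode intracellular calcium assay: DOI (4 nM) added after 5 min compound pre-incubation at room temperature to dye-loaded HTR2A-CHO cells. Fluorescence followed for 3 min, sampled every second.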

[13] = target: 5-hydroxytryptamine receptor 2A (Homo sapiens) (UniProt P28223); experiment: 5-hydroxytryptamine receptor 2A (HTR2A) small molecule agonists, cell-based qHTS assay (AID 1963587); further: nearly all actives have a fitted effect of over 30% in size
In short: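 HTR2A-CHO cells, plated 18 h at 37 C/5% CO2, dye-loaded 1 h at 37 C; compounds in DMSO added by pin tool (agonist mode). Intracellular calcium flux read as kinetic fluorescence on FDSS over 2 min at 1 s intervals.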

[14] = target: Muscarinic acetylcholine receptor M1 (Homo sapiens) (UniProt P11229); experiment: Cholinergic receptor muscarinic 1 (CHRM1) small molecule antagonists, cell-based qHTS assay (AID 1963588); further: nearly all actives have a fitted effect of over 40% in size
In short: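 CHRM1-CHO calcium-flux assay, antagonist mode. Cells were seeded 18 h, dye-loaded 1 h at 37 C and given compound for 5 min at RT, then acetylcholine was added at 50nM. FDSS fluorescence was read 3 min; 15 concentrations, three runs.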

[15] = target: Muscarinic acetylcholine receptor M1 (Homo sapiens) (UniProt P11229); experiment: Cholinergic receptor muscarinic 1 (CHRM1) small molecule agonists, cell-based qHTS assay (AID 1963589); further: nearly all actives have a fitted effect of over 35% in size
In short: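 CHO cells stably expressing human CHRM1 were loaded with calcium dye for 1 h at 37 C, then compound was added in agonist mode. Intracellular calcium fluorescence was followed kinetically at 1 s intervals. Fifteen concentrations were tested in three independent runs.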

[16] = cAMP Responsive Elements (CRE) small molecule agonists, cell-based qHTS assay (AID 1963590)
In short: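 CRE-bla HEK 293T cells, 2,000/well in DMEM with 10% dialyzed FBS and 25 mM HEPES, pre-incubated 18 h at 37 C, then exposed to compound 3 h at 37 C. Beta-lactamase reporter read with LiveBLAzer B/G FRET substrate after 2 h at room temperature.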

[17] = target: Beta-2 adrenergic receptor (Homo sapiens) (UniProt P07550); experiment: Adrenergic beta2 receptor (ADRB2) small molecule antagonists, cell-based qHTS assay (AID 1963592); further: series mostly up to about 92 µM; nearly all actives have a fitted effect of over 50% in size
In short: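 Cells (CHO, stable ADRB2 overexpression) incubated 18-20hr at 37C; compounds added from DMSO; agonist mix (1nM isoproterenol, 100uM IBMX, 25uM Ro-20-1724) added; 0.5hr RT; d2-cAMP and anti-cAMP-cryptate added; 1hr RT; 665/615 nm read.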

[18] = target: D(2) dopamine receptor (Homo sapiens) (UniProt P14416); experiment: Dopamine D2 receptor (DRD2) small molecule agonists, cell-based qHTS assay (AID 1963594); further: nearly all actives have a fitted effect of over 35% in size
In short: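 HEK293 cells stably expressing DRD2 were cultured 24 h at 37 C, then given Ro20-1724 (0.1 mM final) and compounds for 10 min at room temperature. NKH477 (200nM) was then added for 30 min. cAMP was read by HTRF.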

[19] = target: D(2) dopamine receptor (Homo sapiens) (UniProt P14416); experiment: Dopamine D2 receptor (DRD2) small molecule antagonists, cell-based qHTS assay (AID 1963595; active means well fitted inhibition curve with a large enough effect in the signal ratio in the repeat runs, with a control signal flat; the % refers to the signal ratio)
In short: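 Human DRD2 antagonist qHTS measuring cAMP by HTRF. The cells are exposed to compound for 10 min, then to NKH477 (200 nM) and quinpirole (12 nM) for 30 min at RT, with Ro20-1724 (0.1 mM) present throughout.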

[20] = cAMP Responsive Elements (CRE) small molecule antagonists, cell-based qHTS assay (AID 1963591; active means well fitted inhibition curve with a large enough effect in the signal ratio in the repeat runs, not every such curve was filed as active; the % refers to the signal ratio)
In short: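 CRE-bla HEK293T cells plated 18 h, then given compound plus NKH477 at 0.25 uM final for 3 h at 37C. Beta-lactamase reporter read with LiveBLAzer B/G FRET substrate after 2 h at room temperature.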

Measured: Potency

Gonadotropin-releasing hormone receptor (Homo sapiens), sequence (P30968 whole entry, looked up): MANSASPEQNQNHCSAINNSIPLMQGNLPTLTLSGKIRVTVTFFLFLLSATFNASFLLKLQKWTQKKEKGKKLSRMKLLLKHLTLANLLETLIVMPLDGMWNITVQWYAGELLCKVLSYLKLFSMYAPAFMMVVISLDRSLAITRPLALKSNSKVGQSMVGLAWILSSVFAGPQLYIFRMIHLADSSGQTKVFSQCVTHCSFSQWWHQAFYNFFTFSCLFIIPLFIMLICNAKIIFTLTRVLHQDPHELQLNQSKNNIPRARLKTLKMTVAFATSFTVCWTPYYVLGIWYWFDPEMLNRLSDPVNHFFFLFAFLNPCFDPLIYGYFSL
Beta-2 adrenergic receptor (Homo sapiens), sequence (P07550 whole entry, looked up): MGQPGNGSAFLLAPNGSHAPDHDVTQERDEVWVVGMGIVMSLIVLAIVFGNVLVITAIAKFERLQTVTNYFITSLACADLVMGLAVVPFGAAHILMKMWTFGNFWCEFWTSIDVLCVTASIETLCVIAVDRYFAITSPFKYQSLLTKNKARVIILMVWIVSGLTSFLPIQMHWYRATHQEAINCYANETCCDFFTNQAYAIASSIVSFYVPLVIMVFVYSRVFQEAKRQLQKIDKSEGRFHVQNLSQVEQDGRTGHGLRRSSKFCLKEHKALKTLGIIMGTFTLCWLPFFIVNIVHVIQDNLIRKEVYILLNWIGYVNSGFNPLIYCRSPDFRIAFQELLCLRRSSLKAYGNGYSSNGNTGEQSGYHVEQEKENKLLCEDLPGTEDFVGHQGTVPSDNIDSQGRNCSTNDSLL
D(2) dopamine receptor (Homo sapiens), sequence (P14416 whole entry, looked up): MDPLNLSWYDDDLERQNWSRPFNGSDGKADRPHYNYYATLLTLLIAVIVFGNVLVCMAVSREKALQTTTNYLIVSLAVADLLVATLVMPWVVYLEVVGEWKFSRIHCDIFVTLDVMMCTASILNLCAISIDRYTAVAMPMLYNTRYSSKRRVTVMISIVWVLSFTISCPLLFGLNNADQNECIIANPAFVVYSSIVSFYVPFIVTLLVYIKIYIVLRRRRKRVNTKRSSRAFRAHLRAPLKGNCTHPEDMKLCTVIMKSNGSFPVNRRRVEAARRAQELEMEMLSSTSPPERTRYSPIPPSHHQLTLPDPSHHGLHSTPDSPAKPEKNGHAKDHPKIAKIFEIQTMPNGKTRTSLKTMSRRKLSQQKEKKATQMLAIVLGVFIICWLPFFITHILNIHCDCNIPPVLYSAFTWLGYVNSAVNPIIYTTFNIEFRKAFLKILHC
KiSS-1 receptor (Homo sapiens), sequence (Q969F8 whole entry, looked up): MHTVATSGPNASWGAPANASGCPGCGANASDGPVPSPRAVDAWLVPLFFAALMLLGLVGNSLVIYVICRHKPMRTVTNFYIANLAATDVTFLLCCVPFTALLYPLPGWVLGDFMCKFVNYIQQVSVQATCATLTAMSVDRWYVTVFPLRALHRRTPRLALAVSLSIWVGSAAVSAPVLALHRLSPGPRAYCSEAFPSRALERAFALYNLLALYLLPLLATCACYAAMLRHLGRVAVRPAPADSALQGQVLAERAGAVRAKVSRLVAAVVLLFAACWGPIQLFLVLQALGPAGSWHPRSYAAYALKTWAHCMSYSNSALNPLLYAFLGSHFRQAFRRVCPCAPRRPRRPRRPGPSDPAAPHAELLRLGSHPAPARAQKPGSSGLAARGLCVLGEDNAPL
Muscarinic acetylcholine receptor M1 (Homo sapiens), sequence (P11229 whole entry, looked up): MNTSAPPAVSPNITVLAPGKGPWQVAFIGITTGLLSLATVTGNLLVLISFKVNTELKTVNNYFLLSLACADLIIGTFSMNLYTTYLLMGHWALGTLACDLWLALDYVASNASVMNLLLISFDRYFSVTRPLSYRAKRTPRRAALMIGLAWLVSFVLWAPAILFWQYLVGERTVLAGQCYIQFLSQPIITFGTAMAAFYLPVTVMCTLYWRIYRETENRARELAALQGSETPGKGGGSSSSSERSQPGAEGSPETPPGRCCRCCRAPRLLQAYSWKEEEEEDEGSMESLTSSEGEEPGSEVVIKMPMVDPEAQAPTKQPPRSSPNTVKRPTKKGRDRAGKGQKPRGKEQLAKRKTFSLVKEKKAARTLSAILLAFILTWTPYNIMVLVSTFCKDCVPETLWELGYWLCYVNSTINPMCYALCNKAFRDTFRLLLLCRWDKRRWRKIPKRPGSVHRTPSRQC
5-hydroxytryptamine receptor 2A (Homo sapiens), sequence (P28223 whole entry, looked up): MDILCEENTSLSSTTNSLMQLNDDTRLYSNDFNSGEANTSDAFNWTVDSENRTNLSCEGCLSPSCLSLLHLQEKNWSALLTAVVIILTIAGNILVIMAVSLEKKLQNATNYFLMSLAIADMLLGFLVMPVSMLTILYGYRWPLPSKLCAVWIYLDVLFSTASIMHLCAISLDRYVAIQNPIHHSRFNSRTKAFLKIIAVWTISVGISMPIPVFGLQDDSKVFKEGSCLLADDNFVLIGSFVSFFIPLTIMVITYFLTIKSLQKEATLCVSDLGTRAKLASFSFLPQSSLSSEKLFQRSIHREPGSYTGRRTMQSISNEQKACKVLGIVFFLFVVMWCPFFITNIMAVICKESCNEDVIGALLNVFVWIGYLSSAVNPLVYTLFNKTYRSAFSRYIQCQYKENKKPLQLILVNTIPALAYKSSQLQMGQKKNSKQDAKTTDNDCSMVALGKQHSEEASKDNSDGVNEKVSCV

C[N+](C)(C)CC[N+]1(C)Cc2c(Cl)c(Cl)c(Cl)c(Cl)c2C1
inactive: [1] | [2] | [3] | [4] | [5] | [6] | [7] | [8] | [9] | [10] | [11] | [12] | [13] | [14] | [15] | [16] | [17] | [18] | [19]

C=CC(C)(O)CC/C=C(/C)CCC=C(C)C (stereo not drawn)
inactive: [1] | [2] | [3] | [4] | [5] | [6] | [7] | [8] | [9] | [10] | [11] | [12] | [13] | [14] | [15] | [16] | [20] | [18] | [19]

CCc1c(Br)c(Br)c(Br)c(Br)c1Br
inactive: [1] | [2] | [3] | [4] | [5] | [6] | [7] | [8] | [9] | [10] | [11] | [12] | [13] | [14] | [15] | [16] | [17] | [18] | [19]

Cc1cc(N)n(-c2ccccc2)n1
inactive: [1] | [2] | [3] | [4] | [5] | [6] | [7] | [8] | [9] | [10] | [11] | [12] | [13] | [14] | [15] | [16] | [20] | [18] | [19]

CCC(O)CO (stereo not drawn)
inactive: [1] | [2] | [3] | [4] | [5] | [6] | [7] | [8] | [9] | [10] | [11] | [12] | [13] | [14] | [15] | [16] | [17] | [18] | [19]

C1=Cc2ccccc2C1
inactive: [1] | [2] | [3] | [4] | [5] | [6] | [7] | [8] | [9] | [10] | [11] | [12] | [13] | [14] | [15] | [16] | [20] | [18] | [19]

OCC1CCC(CO)CC1 (stereo not drawn)
inactive: [1] | [2] | [3] | [4] | [5] | [6] | [7] | [8] | [9] | [10] | [11] | [12] | [13] | [14] | [15] | [16] | [20] | [18] | [19]
